The record followed here is PubChem BioAssay (NCATS).

Values joined by “and” are separate entries in the source; they are usually repeats but may differ in a detail not shown here. Equal values may be shown once. Records with an inconclusive call do not appear. Active and inactive are the calls of the source. Calls come from the whole dose curve; as a rule, active = well fitted cell-killing curve with a large enough effect; inconclusive = small, poorly fitted or top-dose-only effect, or effect the other way; inactive = no such curve, though single readings can be large or run the other way.
Potency is the fitted concentration of half-maximal effect.

The nature of the assay: Viability qHTS for spleen associated tyrosine kinase inhibitor (SYKi) naive MV4-11 cells (AID 1963823). Note: nearly all actives have a fitted effect of over 40% in size. Conditions: MV4-11 AML viability, CellTiter-Glo luminescence, 72 h; series mostly up to 45 µM; viability (% of control): at the top concentration. The source says:
Department of Medicine, Hematology/Oncology
University Hospital Frankfurt, Germany.
Trials have shown promising clinical activity of the selective SYK inhibitor entospletinib in patients with high expressing HOXA9/MEIS1 acute leukemias. As the development of resistance mechanisms is a common problem in the use of targeted drugs, we performed a chemical library screen to identify drug sensitivities in SYK inhibitor resistant AML cells. […] Glucocorticoids are potent immunosuppressants which work in part by inhibiting the transcription of cytokine genes.
Described herein is a viability screen to look for activity in the SYK inhibitor naive cell line against four NCATS compound libraries (MIPE 5.0, NPC, NPACT, and Kinase) totaling 11372 compounds. Active hits were reacquired for confirmation and further secondary assay testing.
SEQUENCE No. (e.g., 1, 2, 3, etc.); […] (e.g., Cells, Incubation, Reagent, etc.); VALUE; DESCRIPTION.
1; Media; 2uL; white, solid-bottom Corning assay plate.
2; Compounds; 23nL; Echo acoustic dispenser.
3; Cell; 5uL; 500 cells per well.
4: Incubation; 72hr; 37 C, 5% CO2, 95% humidity.
5; Reagent; 3uL; CellTiter-Glo reagent (Promega).
6; Incubation; 10min; room temperature.
7; Detection; Luminescence; ViewLux plate reader (PerkinElmer).
NOTES (numbers refer to Sequence numbers above
1. Quantitative high-throughput screening (qHTS) of small molecule compounds was conducted on naive SYKi MV4-11 cell line.
2. Twenty-three nanoliter of small molecule compounds were added to each assay plates using the Echo acoustic dispenser (Beckman Coulter).
3. Cells were seeded into the assay plates at a final density of 500 cells in 5uL of media per well using the Multi-drop Combi dispenser.
4. Plates were covered with stainless steel gasketed lids and incubated for 72 hours at standard cell culture conditions.
5. Viability was assessed by adding 3uL of CellTiter-Glo detection reagent (Promega).
6. Plates were covered with gasket lids and incubated for 10 minutes at room temperature.
7. Luminescence was measured on a ViewLux plate reader (PerkinElmer).
For `Cc1ccc(C(=O)N(CCCN)[C@@H](c2oc3cc(Cl)ccc3c(=O)c2Cc2ccccc2)C(C)C)cc1`, the Potency was 0.0105 µM (active).

As to `CC1(CO)CC(O)C2(C)CCC3(C)C(=CCC4C5(C=O)CCC(OC6OC(C(=O)O)C(O)C(O)C6OC6OC(C(=O)O)C(O)C(O)C6O)C(C)(C)C5CCC43C)C2C1` (stereo not given), the viability (% of control) is 87.7% [at 9.25 µM] (inactive). `Cc1cnc(Nc2ccc(CN3CCOCC3)cc2)nc1Nc1cccc(S(=O)(=O)NC(C)(C)C)c1`: the Potency was 0.164 µM (active). `COc1ccc2cc(-c3nc(-c4ccc(S(C)=O)cc4)[nH]c3-c3ccncc3)ccc2c1` (stereo not given): the Potency is 9.34 µM (active) and 11.6 µM (active). Regarding `N#Cc1cc(F)cc(-c2nc(-c3ccccn3)no2)c1`, the “viability (% of control)” value is 80.7% (inactive).

On to `Cc1ccc(-n2nc(C(C)(C)C)cc2NC(=O)Nc2ccc(OCCN3CCOCC3)c3ccccc23)cc1`, for which the Potency was 8.2 µM (active). As for `COc1c2occc2cc2ccc(=O)oc12`, the “viability (% of control)” value is 94.3% (inactive). Regarding `COc1cc(S(N)(=O)=O)cc(C(=O)O)c1OC`, the “viability (% of control)” value was 89.3% (inactive).

On to `CCN1/C(=C/C(C)=O)Sc2ccc(OC)cc21`, for which the Potency was 9.2 µM (active).

Turning to `NCc1ccc(S(N)(=O)=O)cc1`, the “viability (% of control)” value is 84.5% (inactive).

In the case of `CC(c1c[nH]c2ccccc12)C(O)C(=O)O` (stereo not given), the “viability (% of control)” value was 59.3% (inactive).

Turning to `CC1(C)CCC2(C(=O)OC3OC(CO)C(O)C(O)C3O)CCC3(C)C(=CCC4C5(C)CCC(OC6OC(C(=O)O)C(OC7OC(CO)C(O)C(O)C7O)C(OC7OC(CO)C(O)C(O)C7O)C6O)C(C)(C)C5CCC43C)C2C1` (stereo not given), the viability (% of control) was 77.9% [at 9.25 µM] (inactive). `C[C@@]1(C(=O)Nc2ccc(F)nc2)CCCN1c1nc(Nc2cc(C3CC3)[nH]n2)c2cccn2n1`: the Potency was 1.46 µM (active).

`O=C(NCc1cccc(O)c1)c1cc2cc(F)ccc2[nH]1`: the Potency is 16.4 µM (active). Still for that read-out and setting: in the case of `NC(=O)c1cccc2c(NC(CN3CCC3)c3ccc(Cl)c(C(F)(F)F)c3)ncnc12` (stereo not given) it was 1.48 µM (active); in that of `CC[C@@H]1[C@H](F)C(=O)N[C@@H]1COc1nccc2cc(C(N)=O)c(OC)cc12`, 11.8 µM (active). Turning to `CC(=O)NC(Cc1ccccc1)C(=O)O` (stereo not given), the “viability (% of control)” value is 52.1% [at 91.9 µM] (inactive). For the compound `C=C1CC[C@@H](O)[C@]2(C)CC[C@H]3C(=C)C(=O)O[C@@H]3[C@@H]12`, the Potency is 18.4 µM (active). Consider `CCCCOc1ccc(CC/C=C2\SC(=O)N(CCN)C2=O)cc1`, for which the Potency is 5.17 µM (active).

Regarding `C/C=C(\C)C(=O)OC[C@H]1O[C@@H](O[C@H]2[C@@H](O[C@H]3O[C@H](COC(=O)/C(C)=C/C)[C@@H](O)[C@H](O)[C@H]3O[C@@H]3O[C@H](COC(=O)/C(C)=C/C)[C@@H](O)[C@H](OC(=O)/C(C)=C/C)[C@H]3O)O[C@H](COC(=O)/C(C)=C/C)[C@@H](O)[C@@H]2O)[C@H](O)[C@@H](O)[C@@H]1O`, the viability (% of control) is 68.7% [at 9.25 µM] (inactive). On the same count and under the same terms, with `O=C(O)c1n[nH]c2c1C[C@H]1C[C@@H]21` the figure was 76% (inactive); with `COc1ccc2c(c1)OC[C@]1(O)c3cc4c(cc3O[C@H]21)OCO4`, 58.7% (inactive). In the case of `CCCCCN(C)CCC(O)(P(=O)(O)O)P(=O)(O)O`, the viability (% of control) is 73% [at 4.97 µM] (inactive). In the case of `Cc1cc(C)nc(NS(=O)(=O)c2ccc(NC(=S)NC(=O)COc3ccc(Br)cc3Cl)cc2)n1`, the “viability (% of control)” value was 83.1% (inactive). Take `CC(=O)O[C@H]1C[C@@H](O)C(C)(C)C2C[C@@H](OC(C)=O)[C@]3(C)C(CC[C@@]4(C)[C@H](c5ccoc5)OC(=O)[C@H]5O[C@]543)[C@]21C` (stereo not given in full): the “viability (% of control)” value is 77.4% [at 17.3 µM] (inactive). Still for that read-out and setting: in the case of `O=C(/C=C/c1ccc(/C=C/C(=O)Nc2ccc(C3=NCCN3)cc2)cc1)Nc1ccc(C2=NCCN2)cc1` it was 73.8% [at 4.97 µM] (inactive). As for `CCCN(CCC)C(=O)C(CCC(=O)O)NC(=O)c1ccccc1` (stereo not given), the Potency result is “inactive”. With `CCCOC(c1cc2nccc(C(=O)O)c2[nH]1)c1ccccc1Cl` (stereo not given), the “viability (% of control)” value was 82.9% (inactive). On to `C=CC1(C)CC(OC(=O)/C(C)=C\COC(C)=O)C(C(=C)C(=O)O)C(O)C1C(=C)CO` (stereo not given), for which the “viability (% of control)” value is 89.8% [at 17.3 µM] (inactive). Regarding `COc1cc(C)c(Cc2cnc(N)nc2N)cc1OC`, the “viability (% of control)” value was 81.1% (inactive).

Regarding `CC1CCC23COC(=O)C2=CC(O)CC3C1(C)CCC1=CC(=O)OC1O` (stereo not given), the “viability (% of control)” value was 95.4% (inactive). Still for that read-out and setting: in the case of `Cc1ccc(C)c(NC(=O)CNS(=O)(=O)c2ccc3[nH]c(=O)oc3c2)c1` it was 72.9% (inactive). As for `O=C(Nc1cccc(C(F)(F)F)c1)Nc1cc(S(=O)(=O)NC2CC2)ccc1-c1ccsc1`, the Potency is 14.8 µM (active).

As for `COc1cc2c(c(OC)c1OC)-c1ccc(OC)c(=O)cc1[C@@H](NC(C)=O)CC2`, the Potency is 23.7 nM (active) and 18.6 nM (active). On to `COc1ccc2cc(-c3cc(-c4cc(Cl)cc(Cl)c4)nn3C(C)c3ccc(C(=O)NCCC(=O)O)cc3)ccc2c1` (stereo not given), for which the Potency is 23.1 µM (active). In the case of `CC1(C)CC[C@]2(C(=O)O[C@@H]3O[C@H](CO)[C@@H](O)[C@H](O)[C@H]3O)CC[C@]3(C)C(=CCC4[C@@]5(C)C[C@@H](O)[C@H](O)[C@](C)(C=O)C5CC[C@]43C)[C@@H]2[C@@H]1O` (stereo not given in full), the “viability (% of control)” value is 76.5% [at 17.3 µM] (inactive). As to `COc1cc(C(=O)N2CCOCC2)cc(OC)c1OC`, the “viability (% of control)” value is 87.8% (inactive). Take `CC(C)=CCc1cc(O[C@@H]2O[C@H](CO[C@@H]3OC[C@](O)(CO)[C@H]3O)[C@@H](O)[C@H](O)[C@H]2O)ccc1O`: the “viability (% of control)” value was 99.1% [at 17.3 µM] (inactive). As to `C=C1CC[C@@H]2[C@](C)(CO)[C@H](O)CC[C@@]2(C)[C@@H]1C/C=C1/C(=O)OC[C@@H]1O`, the Potency is 4.53 µM (active). On to `CC(C)(C)n1nc(Cc2cccc3ccccc23)c2c(N)ncnc21`, for which the Potency is 10.3 µM (active).
